Results from PMC6792352, “Limited Chemical Structural Diversity Found to Modulate Thyroid Hormone Receptor in the Tox21 Chemical Library” (Environmental Health Perspectives, 2019).
Structures can show the parent of a compound that is named as a salt.

test system: thyroid hormone receptor (endogenous TRα and TRβ); set-up: species or system GH3-TRE-Luc (rat pituitary); GH3-TRE-Luc luciferase reporter, antagonist mode against 1 nM T3, loss of signal, qHTS; conditions: read-out: Average AC50 (uM) GH3-TRE-Antag, antagonist mode, 1 nM T3, no GH3 cytotoxicity hit

Point of comparison: `O=[N+]([O-])c1cc[n+]([O-])cc1` [4-Nitropyridine-1-oxide], AC50 80.5 µM. Against it:
- Nc1nc(N)c2nc(-c3ccccc3)c(N)nc2n1 [Triamterene] — 2.1-fold lower, 39.2 µM
- O=C(O)c1cccnc1Nc1cccc(C(F)(F)F)c1 [Niflumic acid] — 4-fold lower, 20.3 µM
- C=CC(=O)OCCOc1ccccc1 [2-Phenoxyethyl acrylate] — 1.7-fold lower, 47.8 µM
- CCCCC(CC)C(=O)OCCOCCOCCOCCOC(=O)C(CC)CCCC (stereo not shown) [Tetraethylene glycol di(2-ethylhexanoate)] — within 1.5-fold, 82.3 µM
- C[C@]12C[C@H](O)[C@H]3[C@@H](CCC4=CC(=O)CC[C@@]43C)[C@@H]1CC[C@@H]2C(=O)CO [Corticosterone] — not separable, > 50 µM
- C/C=C(C)/C=C/C=C(C)C [2,6-Dimethyl-2,4,6-octatriene] — higher, > 90 µM
- COc1ccc(Cc2nccc3cc(OC)c(OC)cc23)cc1OC [Papaverine hydrochloride] — 5.2-fold lower, 15.6 µM
- O=C(O)c1cccc(C[C@@H]2COc3ccc(OCc4nc5cc(F)ccc5s4)cc3[C@@H]2O)c1 [CP-085958] — 1.5-fold lower, 53.1 µM
- CC(=O)O[C@]1(C(C)=O)CC[C@H]2[C@@H]3C=C(C)C4=CC(=O)CC[C@]4(C)[C@H]3CC[C@@]21C [Megestrol acetate] — not separable, > 20 µM
- Nc1ccccc1N [1,2-Phenylenediamine dihydrochloride] — within 1.5-fold, 92.5 µM
- CCN(CC)CCO[C@H]1CC[C@@]2(C)C(=CC[C@@H]3[C@@H]2CC[C@]2(C)C(=O)CC[C@@H]32)C1 [3beta-(2-Diethylaminoethoxy)androst-5-en-17-one hydrochloride] — 3.6-fold lower, 22.5 µM
- C=CC(C)(O)CC/C=C(\C)CCC=C(C)C (stereo not drawn) [trans-Nerolidol] — 8.2-fold lower, 9.85 µM
- CC(Oc1ccc(Oc2ncc(C(F)(F)F)cc2Cl)cc1)C(=O)O (stereo not shown) [Haloxyfop] — within 1.5-fold, 58.9 µM
- O=P(c1ccccc1)(c1ccccc1)c1ccccc1 [Triphenylphosphine oxide] — within 1.5-fold, 58.7 µM
- COc1ccc(-n2nc(C(F)F)cc2-c2ccc([S+](C)[O-])cc2)cc1 (stereo not shown) [Difpas-pyrazole] — within 1.5-fold, 70.2 µM
- COc1ccc2nc(NC(=O)Nc3ccccc3)sc2c1 [Frentizole] — 7.1-fold lower, 11.4 µM
- Cc1ccc(-n2nc(C(C)(C)C)cc2NC(=O)Nc2ccc(OCCN3CCOCC3)c3ccccc23)cc1 [Doramapimod] — 1.8-fold lower, 45.9 µM
- CN1CCN2c3ncccc3Cc3ccccc3C2C1 (stereo not shown) [Mirtazapine] — 5.2-fold lower, 15.4 µM
- C=C1C[C@@H]2[C@H](CC[C@]3(C)C(=O)CC[C@@H]23)[C@@]2(C)C=CC(=O)C=C12 [Exemestane] — 2.3-fold lower, 34.6 µM
- C#C[C@]1(O)CC[C@H]2[C@@H]3CCC4=C(CCC(=O)C4)[C@H]3CC[C@@]21C [Norethynodrel] — 4.9-fold lower, 16.4 µM
- Cc1ccc(C(=O)C(C)CN2CCCCC2)cc1 (stereo not shown) [Tolperisone hydrochloride] — not separable, > 50 µM
- CC(C)c1c(CN(C)C(C)Cc2ccccc2)n(C)n(-c2ccccc2)c1=O (stereo not shown) [Famprofazone] — 6.1-fold lower, 13.1 µM
- Cl/C(=C\n1cncn1)c1ccc(Cl)cc1Cl [Loreclezole hydrochloride] — 4.4-fold lower, 18.3 µM
- O=C1c2ccccc2-c2n[nH]c3cccc1c23 [SP600125] — 6.9-fold lower, 11.6 µM
- CCCCCCC(=O)O[C@H]1CC[C@H]2[C@@H]3CCc4cc(O)ccc4[C@H]3CC[C@]12C [Estradiol enanthate] — 4.3-fold lower, 18.9 µM
- C=C(C)CN(CC)c1c([N+](=O)[O-])cc(C(F)(F)F)cc1[N+](=O)[O-] [Ethalfluralin] — higher, > 90 µM
- CCOC(=O)C1=NN(c2ccccc2)C(=O)C1 [Ethyl 5-oxo-1-phenyl-4,5-dihydro-1H-pyrazole-3-carboxylate] — 1.7-fold lower, 47.8 µM
- CNc1cc(OC)c(C(=O)N[C@@H]2CCN(Cc3ccccc3)[C@@H]2C)cc1Cl (racemic) [Nemonapride] — 2.2-fold lower, 36.4 µM
- CC[C@@]1(O)C(=O)OCc2c1cc1n(c2=O)Cc2cc3c(CN(C)C)c(O)ccc3nc2-1 [Topotecan hydrochloride] — 33-fold lower, 2.45 µM
- Cc1nc(-c2ccc(OCC(C)C)c(C#N)c2)sc1C(=O)O [Febuxostat] — 4.5-fold lower, 17.9 µM
- CCOc1cc(N)c(Cl)cc1C(=O)NCC1CN(Cc2ccc(F)cc2)CCO1 (stereo not shown) [Mosapride citrate] — 1.9-fold lower, 43.4 µM
- Cl/C=C\C[N+]12CN3CN(CN(C3)C1)C2 [Chloroallyl methenamine chloride] — within 1.5-fold, 89.1 µM
- NC1CCN(c2nc3c(cc2F)c(=O)c(C(=O)O)cn3-c2ccc(F)cc2F)C1 (stereo not shown) [Tosufloxacin toluenesulfonic acid] — 3.8-fold lower, 21.1 µM
